Source: PubChem (several laboratories)
This is a sample that favours compounds with a hit; in the whole collection about 4.2% have one here.
TIM10 inh – growth inhibitors of TIM10 yeast strain | S. cerevisiae TIM10 strain growth, BacTiter-Glo luminescence, 24 h | inhibition, % at 10 µM | 1.4% of 330,000 active | AID 463195;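 active means inhibition of 40% or more at the single tested concentration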;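 further: wild-type TIM10 isogenic control strain grown at permissive 25 °C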
tim10-1 inh – tim10-1 yeast growth inhibition; inhibition, % at 20 µM; S. cerevisiae tim10-1 ts strain growth, BacTiter-Glo, 24 h; 2.2% of 330,000 active;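 active means inhibition of at least 40%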;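 further: mutant grown at 25 °C; 0% = DMSO wells with yeast and 100% = wells holding no yeast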
NALP3 yeast inh – inhibitors of NALP3 inflammasome in yeast | inhibition, % at 10 µM | 0.39% of 330,000 active | Yeast reconstituted NLRP3/ASC/caspase-1, beta-gal luminescence, 24 h;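 active means inhibition of 50% or more; inactive means inhibition below 50%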;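 further: plate controls were induced DMSO wells for no effect and uninduced yeast grown without galactose for full effect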
V-ATPase pHluor – regulators of yeast V-ATPase proton transport; AID 504577; response, % at 10 µM; 0.37% of 350,000 active; S. cerevisiae, pHLuorin cytosolic pH fluorescence; in the data active means response mostly above about 7.3%, no sharp cut-off; inactive means mostly below about 5.4%; further: actives read high
tim23-1 inh – growth inhibitors of tim23-1 mutant yeast | S. cerevisiae tim23-1 growth, BacTiter-Glo luminescence, 24 h | inhibition, % at 20 µM | 1.3% of 330,000 active | AID 463212;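 active means growth inhibition of the mutant yeast at or above 50%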;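 further: temperature-sensitive mutant grown at 25 °C; plate controls were DMSO-treated mutant yeast for no effect and medium wells lacking yeast for full effect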
NALP1 yeast inh – NALP1 inhibition | S. cerevisiae NALP1/ASC/caspase-1 growth, X-gal OD620, 72 h | inhibition, % at 10 µM | 0.61% of 280,000 active; in the data active means inhibition mostly above about 24%, no sharp cut-off; inactive means mostly below about 32%
V-ATPase pH SP – yeast V-ATPase proton transport regulation. response, % at 10 µM. AID 602197. S. cerevisiae pHLuorin cytosolic pH. 2% of 980 active. shares compounds with V-ATPase pHluor; in the data active means response above about 24%;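 further: plate controls were vehicle wells for no effect and positive control wells for full effect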
Active calls of the source: *; / = no result shown.

SMILES | TIM10 inh | tim10-1 inh | NALP3 yeast inh | V-ATPase pHluor | tim23-1 inh | NALP1 yeast inh | V-ATPase pH SP
Cc1nc(N2CCC(C)CC2)c2c(C)c(C(=O)Nc3ccc(C(F)(F)F)cc3)sc2n1 | -2.7 | 30.4 | -1.1 | -4.4 | 26.9 | -3.8 | /
O=C(CN(CC1CCCO1)C(=O)CNS(=O)(=O)c1ccc(Cl)cc1)NCCc1ccccc1 (stereo not drawn) | -6.2 | 12.8 | 3.8 | 23.4* | 19.5 | -4.3 | 0.2
COc1cc(C2CC(=O)Oc3cc(C)c(Br)c(C)c32)cc(OC)c1OC (stereo not drawn) | -13.2 | 9.2 | / | 4.7 | 29.4 | / | /
COc1ccccc1NC(=O)c1ccc(COc2ccccc2OC)cc1 | 16.7 | 19.1 | 20.4 | 10.3* | 17.5 | / | 0.8
C/C(=N\NC(=S)NC1CCCCC1)c1cccc(C(F)(F)F)c1 | -34.6 | 4.2 | 8.3 | 13.2* | -21.1 | / | 1.9
c1cnc2nc(CSc3ncn[nH]3)cn2c1 | 13.6 | -17.4 | 4.3 | 0.4 | 8.4 | 2.8 | /
Cc1ccccc1NC(=O)N(CCc1nc2ccccc2[nH]1)Cc1ccccc1 | 7.4 | 2.3 | 6.1 | 11.5* | 4.1 | -1.2 | -0.5
O=C(N/N=C/c1cccc2ccccc12)c1ccc(CN2CCOCC2)cc1 | 8.9 | -3.1 | 22.4 | -2.2 | 14.4 | 6.4 | /
Cc1ccc(C)c(OCc2ccc(C(=O)Nc3ccc([N+](=O)[O-])cn3)o2)c1 | -4.7 | 3.4 | 23.0 | 9.9* | 5.1 | / | 4.5
COc1ccc(S(=O)(=O)NCC2CCCO2)cc1NC(=O)c1ccccc1 (stereo not drawn) | -5.4 | 6.0 | 10.2 | 7.5* | 3.1 | -6.9 | -1.2
COc1cccc(OC)c1OCCCOc1cccc2cccnc12 | 8.7 | 36.2 | 9.7 | -1.5 | 29.0 | 6.7 | /
COc1cccc(C2=NOC(C(=O)Nc3ccc(C(C)=O)cc3)C2)c1 (stereo not drawn) | 14.1 | 22.4 | 8.8 | 12.5* | 18.8 | / | 4.0
O=C(N/N=C/c1coc2ccccc2c1=O)c1cc(Br)c(O)c(Br)c1 | 15.7 | -0.8 | 13.0 | 3.4 | 39.8 | 13.4 | /
O=C(c1cc(Cl)nc2ccccc12)N1CCN(S(=O)(=O)c2ccccc2[N+](=O)[O-])CC1 | 10.4 | 10.8 | 14.9 | 14.5* | 8.0 | -2.9 | 1.5
N=C1/C(=C/c2coc3ccccc3c2=O)C(=O)N=C2SC(c3ccco3)=NN12 | 4.0 | -6.2 | 17.6 | 5.2 | 10.9 | 3.5 | /
CN(C)CCC(=O)c1ccc(F)cc1 | 16.3 | 2.6 | 2.3 | 1.0 | 13.6 | 9.4 | 10.9
Cc1nnc(SCC(=O)N2CCCCCC2)n(N)c1=O | -13.2 | -1.8 | 2.6 | 8.0* | 12.5 | 15.4 | -3.0
O=C(CC1C=Cc2ccccc2N1C(=O)c1ccccc1)c1ccccc1 (stereo not drawn) | 12.5 | 33.8 | -13.1 | -1.8 | 38.1 | 9.8 | /
CN1CCN(c2nc3c(c(=O)n(C)c(=O)n3C)n2Cc2ccc(Cl)cc2)CC1 | -16.8 | -10.9 | 7.9 | 8.0* | 12.9 | 16.9 | -7.5
CCOC(=O)Cn1c(-c2ccccn2)nc2ccccc21 | 8.0 | -1.9 | 19.3 | -1.4 | -19.8 | 14.4 | -0.3
CCNC(=O)COC(=O)CCC(=O)c1ccc(F)cc1 | 6.4 | -7.2 | -6.4 | 0.8 | 11.2 | / | 1.3
CCOC(=O)Cn1c(C(C)=O)nc2ccccc21 | 4.5 | -1.2 | 0.3 | 1.9 | -1.8 | -77.1 | -3.1
Cc1ccc(-n2nnnc2-c2cccc(C)c2)cc1 | 22.6 | 25.4 | -19.9 | -2.6 | 2.6 | 6.2 | /
O=C(OCc1ccccc1Cl)c1cccnc1Cl | -3.0 | 14.8 | -19.5 | 9.5* | 22.6 | 2.1 | 0.6
O=C(CSc1nc(=O)n2ccccc2n1)NCc1ccccc1 | 2.5 | -19.6 | 2.8 | -6.3 | -14.2 | / | /
SMILES | TIM10 inh | tim10-1 inh | NALP3 yeast inh | V-ATPase pHluor | tim23-1 inh | NALP1 yeast inh | V-ATPase pH SP
CC1CCCC(C)N1C(=O)COC(=O)c1ccc2ccccc2n1 (stereo not drawn) | 7.7 | 9.9 | -5.4 | -2.2 | 18.7 | / | /
Cc1ccc(CN2CCNC(=O)C2CC(=O)N(C)CCc2ccccc2)cc1 (stereo not drawn) | 14.8 | 9.4 | 15.5 | 11.1* | 13.5 | 7.0 | 1.1
CCOc1c(Cl)cc(C(=O)Nc2cccc(C(=O)O)c2)cc1Cl | 14.6 | -11.4 | 5.0 | -1.7 | 8.3 | -7.8 | /
NNC(=O)c1ccc(COCC(F)(F)F)cc1 | 10.6 | -13.8 | 9.2 | 9.1* | -10.7 | 30.7 | 4.8
O=C(NN=C1CCCCCCC1)c1ccc(F)cc1 | 10.5 | -1.4 | 2.3 | 0.7 | -5.0 | 16.6 | -4.3
[O-]C1=N[N+](=C(c2ccccc2)c2ccccc2)C1 | / | / | / | -0.3 | / | / | /
Cc1ccc(C(=O)CN(CCC(=O)O)C(=O)c2ccncc2)cc1 | -8.4 | 0.8 | -4.3 | -3.6 | -7.3 | / | /
COc1ccccc1NC(=S)NCc1ccccc1Cl | 13.7 | 15.5 | 20.5 | 0.4 | 43.6 | 3.0 | /
O=C(CSc1n[nH]c(-c2ccco2)n1)Nc1ccccc1Cl | 18.0 | 8.4 | 6.6 | 12.0* | 12.2 | 5.4 | -2.5
O=C(C/C(=N/O)c1ccccc1O)C(F)F | 6.5 | -5.2 | 3.2 | 26.3* | -10.2 | 7.0 | -1.6
N#CC1CCCc2c1[nH]c1ccc([N+](=O)[O-])cc21 (stereo not drawn) | 12.1 | 12.0 | 22.4 | 0.4 | 21.4 | 30.8 | /
O=C(Nc1ccccc1)c1ccc(Br)o1 | 6.7 | -10.6 | 33.5 | 1.4 | 21.6 | 35.2 | /
OCCC1CN(Cc2cccc(-n3cccn3)c2)CCN1Cc1ccccc1 (stereo not drawn) | -4.3 | -5.2 | 16.0 | 2.6 | 0.7 | 22.7 | /
COCCNC(=O)C(c1ccccc1)N(Cc1cccs1)C(=O)Cn1nnc2ccccc21 (stereo not drawn) | 3.3 | 8.0 | 0.6 | 23.7* | 19.0 | -1.8 | -6.4
COc1ccccc1OCc1ccc(C(=O)Nc2ccccc2F)cc1 | -12.2 | -9.8 | 21.5 | 0.6 | -22.1 | 13.6 | /
CCC1Oc2ccccc2N(CC(=O)NCc2cccs2)C1=O (stereo not drawn) | 1.8 | 7.6 | -2.0 | 11.9* | 10.4 | 8.5 | 1.2
COc1cccc(CN2CC(C(=O)NCCc3cn4cccnc4n3)CCC2=O)c1 (stereo not drawn) | / | / | / | 0.9 | / | / | /
Cc1ccc(C(=O)OCCc2sc[n+](Cc3ccccc3)c2C)cc1 | 0.0 | -4.5 | -2.9 | 46.6* | 17.7 | 35.7 | 2.0
CC(=O)c1cnn(-c2ccc(Cl)cc2)c1C | 14.3 | 13.5 | 10.7 | -0.2 | 3.9 | 14.4 | -0.5
COc1ccccc1NC(=S)NC(=O)/C=C/c1ccco1 | 18.7 | 32.3 | 15.8 | 3.3 | 20.1 | 29.0 | /
COc1cc(CC(=O)OCC(=O)NC2CCCC2)cc(OC)c1OC | -0.4 | 7.2 | -2.7 | 12.2* | 0.3 | / | -0.8
CCn1c(-c2cc(-c3cc(OC)ccc3OC)nc3ccccc23)n[nH]c1=S | 16.1 | 8.3 | 12.2 | -2.0 | 19.2 | -16.3 | /
Cc1cc(Cl)ccc1NC(=S)NCCc1ccc(Cl)cc1 | 23.2 | 35.4 | 14.3 | 7.1 | 41.7 | 5.6 | /
C=CCNCCOc1c(C)cc(C)cc1Cl | -4.3 | 10.1 | 12.3 | 7.7* | 11.9 | 29.4 | 2.7
CCOC(=O)c1cnc2c(Cl)c(Cl)ccc2c1NCCN1CCOCC1 | 16.4 | 26.8 | 11.7 | 0.7 | 27.9 | 14.9 | /
